Measured values from PubChem BioAssay (NCATS).
Inconclusive results are not listed. A number with no mark means an inactive call. Activity calls are given as the source filed them. The call rests on the fitted dose curve; in most records, active means well fitted cell-killing curve with a large enough effect; inconclusive means small, poorly fitted or top-dose-only effect, or effect the other way; inactive means flat fitted curve, though single readings scatter.

What follows are compounds tested on PA-1 (assay: Primary qHTS to identify gynecologic anti-cancer compounds using libraries of approved drugs and bioactive compounds (AID 1345084; further: nearly all actives have a fitted effect of over 55% in size)). Details: Gynecologic cancer cell panel viability, ATPlite luminescence, 48 h; series mostly up to 57.5 µM; activity change, negative = cytotoxicity: at the top concentration.
Method in brief: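 Cells, 1,000 per well, were allowed to settle for 16 h at 37 C before compound addition. Five concentrations were tested for 48 h, and viability was read by ATPlite luminescence after 15 min at room temperature.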
On the % scale 0 is the no-effect control and ±100 the full control effect.

| SMILES | activity change, negative = cytotoxicity | Potency |
| --- | --- | --- |
| CC(C)(C)c1nnc(NS(=O)(=O)c2ccc(N)cc2)s1 | 0.255% |  |
| Cc1ccc(C(=O)c2ccc(CC(=O)O)n2C)cc1 | -1.04% |  |
| CCCCCCCC/C=C/C(=O)O | 9.7% |  |
| O=C(/C=C/c1ccccc1)NCCO | 4.09% |  |
| COc1cc2c3cc1Oc1cc(ccc1O)C[C@@H]1c4c(cc(OC)c(O)c4Oc4ccc(cc4)C[C@@H]3N(C)CC2)CC[N+]1(C)C | -10.8% |  |
| O=C(O)Cc1ccc2c(c1)C(=O)c1ccccc1CO2 | 8.93% |  |
| O=C(Nc1ccc(C(=O)O)c(O)c1)c1ccccc1 | 1.04% |  |
| CO[C@@]1(NC(=O)Cc2cccs2)C(=O)N2C(C(=O)O)=C(COC(N)=O)CS[C@@H]21 | -0.811% |  |
| Nc1ccc(O)c(C(=O)O)c1 | 21.6% |  |
| C=CCCCCCCCCC(=O)O | 3.16% |  |
| Nc1c(CC(=O)O)cccc1C(=O)c1ccc(Br)cc1 | 0.0155% |  |
| O=C(OCc1ccccc1)c1ccccc1 | -1.18% |  |
| CCCCCCCCCCCCOCCO | -1.9% |  |
| CN(C)[C@@H]1C(=O)C(C(=O)NCN2CCCC2)=C(O)[C@@]2(O)C(=O)C3=C(O)c4c(O)cccc4[C@@](C)(O)C3C[C@@H]12 (stereo partly specified) | 7.87% |  |
| O=C(O)Cc1ccc(-c2ccccc2)cc1 | 4.91% |  |
| Cc1c(Nc2ncccc2C(=O)O)cccc1C(F)(F)F | -16.1% |  |
| CC(C(=O)O)c1ccc2c(c1)[nH]c1ccc(Cl)cc12 (stereo unspecified) |  | inactive |
| CCCOC(=O)c1ccc(O)cc1 | -3.97% [at 116 µM] |  |
| CCCCCCCCCCCC(=O)[O][Sn]([CH2]CCC)([CH2]CCC)[O]C(=O)CCCCCCCCCCC | 0.26% |  |
| O=C(O)/C=C\C(=O)O | 13.5% |  |
| CCOC(=O)c1ccccc1O | -2.68% |  |
